# Experimental data: ChEMBL document CHEMBL5606460, “ASAP - DENV-2 NS2B-NS3 protease fluorescence single point” (2024)
# The whole screen tested about 2,000 compounds, of which about 110 (5.5%) showed an effect of 50% or more. The sample holds strong results, similar compounds and a random draw of the others, so the mix is not that of the screen.
# Molecular target: Genome polyprotein (dengue virus type 2) (UniProt P29990)
# [1] = Thailand/16681/1984, Concentration 25.0 uM, Number of replicates 1.0
smiles,measurement,setting,value
CNC(=O)[C@H]1CCN(S(=O)(=O)c2ccc(Oc3ccccc3Cl)cc2)C1,inhibition,"Thailand/16681/1984, Concentration 49.5 uM, Number of replicates 2.0, Standard deviation 0.2326651022960228 %",-2.7%
same,inhibition,"Thailand/16681/1984, Concentration 99.01 uM, Number of replicates 2.0, Standard deviation 1.0727392899756494 %",-1.81%
same,inhibition,"Thailand/16681/1984, Concentration 198.0 uM, Number of replicates 2.0, Standard deviation 0.8124211767562954 %",0.204%
O=C(c1cc(Cl)ccc1NS(=O)(=O)c1ccc(Oc2ccccc2Cl)cc1)N1CC[C@H](CO)C1,inhibition,"Thailand/16681/1984, Concentration 49.5 uM, Number of replicates 2.0, Standard deviation 1.1631525408138252 %",2.87%
same,inhibition,"Thailand/16681/1984, Concentration 99.01 uM, Number of replicates 2.0, Standard deviation 1.2459174873464263 %",43.6%
same,inhibition,"Thailand/16681/1984, Concentration 198.0 uM, Number of replicates 2.0, Standard deviation 0.07742612093802895 %",97.8%
O=C(c1cc(Cl)ccc1NS(=O)(=O)c1ccc(Oc2ccccc2Cl)cc1)N1CCC[C@@H]1CO,inhibition,"Thailand/16681/1984, Concentration 49.5 uM, Number of replicates 2.0, Standard deviation 0.383564644131335 %",17.2%
same,inhibition,"Thailand/16681/1984, Concentration 99.01 uM, Number of replicates 2.0, Standard deviation 0.18466388793957156 %",85.5%
same,inhibition,"Thailand/16681/1984, Concentration 198.0 uM, Number of replicates 2.0, Standard deviation 0.022248141217142654 %",93.6%
CNC(=O)C[C@H]1CCCCN1S(=O)(=O)c1ccc(Oc2ccccc2Cl)cc1,inhibition,"Thailand/16681/1984, Concentration 49.5 uM, Number of replicates 2.0, Standard deviation 0.6403061336392061 %",-1.92%
same,inhibition,"Thailand/16681/1984, Concentration 99.01 uM, Number of replicates 2.0, Standard deviation 0.5926288072768489 %",-0.478%
same,inhibition,"Thailand/16681/1984, Concentration 198.0 uM, Number of replicates 2.0, Standard deviation 0.4290957159902598 %",1.47%
CNC(=O)C[C@H]1CCCN1S(=O)(=O)c1ccc(Oc2ccccc2Cl)cc1,inhibition,"Thailand/16681/1984, Concentration 49.5 uM, Number of replicates 2.0, Standard deviation 0.32757728686835763 %",-0.145%
same,inhibition,"Thailand/16681/1984, Concentration 99.01 uM, Number of replicates 2.0, Standard deviation 1.5700018436077314 %",1.46%
same,inhibition,"Thailand/16681/1984, Concentration 198.0 uM, Number of replicates 2.0, Standard deviation 0.26515981673573996 %",3.55%
CNC(=O)[C@H]1CCCN(S(=O)(=O)c2ccc(Oc3ccccc3Cl)cc2)C1,inhibition,"Thailand/16681/1984, Concentration 49.5 uM, Number of replicates 2.0, Standard deviation 1.3425926640552597 %",-1.55%
same,inhibition,"Thailand/16681/1984, Concentration 99.01 uM, Number of replicates 2.0, Standard deviation 1.1232771440198652 %",0.94%
same,inhibition,"Thailand/16681/1984, Concentration 198.0 uM, Number of replicates 2.0, Standard deviation 1.8999403128335026 %",2.72%
CC[C@H]1CCN(C(=O)c2cc(Cl)ccc2NS(=O)(=O)c2ccc(Oc3ccccc3Cl)cc2)C1,inhibition,"Thailand/16681/1984, Concentration 49.5 uM, Number of replicates 2.0, Standard deviation 0.47789805764320614 %",46.7%
same,inhibition,"Thailand/16681/1984, Concentration 99.01 uM, Number of replicates 2.0, Standard deviation 0.11836183761011393 %",61.8%
same,inhibition,"Thailand/16681/1984, Concentration 198.0 uM, Number of replicates 2.0, Standard deviation 0.034704726588234404 %",73.4%
O=Cc1ccc(N2CCC(C(=O)Nc3c(F)cc(F)cc3[N+](=O)[O-])CC2)cc1,inhibition,[1],15.2%
Cc1cc(C(N)=O)c2cccc(Cl)c2n1,inhibition,"Thailand/16681/1984, Concentration 49.95 uM, Number of replicates 2.0, Standard deviation 7.126306314460823 %",-2.36%
same,inhibition,"Thailand/16681/1984, Concentration 99.9 uM, Number of replicates 2.0, Standard deviation 6.288884680839078 %",0.295%
O=Cc1ccc(N2CCC(C(=O)N3CCN(C(=O)OCc4ccccc4)CC3)CC2)cc1,inhibition,[1],11.5%
CC(C)COc1ccc(CNC(=O)C2CCN(c3ccc(C=O)cc3)CC2)cc1,inhibition,[1],2.46%
COC(=O)c1c[nH]c(-c2ccccc2C(=O)Nc2cnn(C)c2)c1,inhibition,"Thailand/16681/1984, Concentration 49.5 uM, Number of replicates 2.0, Standard deviation 4.6959836114984075 %",-3.99%
same,inhibition,"Thailand/16681/1984, Concentration 99.01 uM, Number of replicates 2.0, Standard deviation 3.634509710514387 %",-4.57%
same,inhibition,"Thailand/16681/1984, Concentration 198.0 uM, Number of replicates 2.0, Standard deviation 4.5675250537856 %",-3.67%
CCCN(C[C@H](O)COc1ccccc1C(=O)CCc1ccccc1)C(=O)C1CCN(c2ccc(C=O)cc2)CC1,inhibition,[1],15.7%
Cc1cc(CO)c2cccc(Cc3ccccc3C(=O)N3CCC(CN)CC3)c2n1,inhibition,"Thailand/16681/1984, Concentration 49.95 uM, Number of replicates 2.0, Standard deviation 7.669453256982897 %",67%
same,inhibition,"Thailand/16681/1984, Concentration 99.9 uM, Number of replicates 2.0, Standard deviation 4.997502207892192 %",86.3%
